Experimental findings from PubChem BioAssay (NCATS) are described below.

Records with an inconclusive call do not appear. A number with no mark means an inactive call. Active and inactive are the calls of the source. Calls follow the shape of the dose curve; as a rule, active = well fitted curve in the direction sought with a large enough effect; inconclusive = small, poorly fitted or top-dose-only effect, or another doubt; inactive = no such curve, though single readings can be large; an effect the other way counts as inactive or inconclusive.

Test [1] relates to MCC-13. Description: qHTS assay to identify novel small-molecules to repurpose for Merkel cell carcinoma treatment (AID 1296009). Also: nearly all actives have a fitted effect of over 60% in size. The following applies: MCC and control cell lines, CellTiter-Glo viability, 72 h; series mostly up to 46 µM. Summed up:
(§1)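 Cell viability measured by CellTiter-Glo following 72 hr compound treatment at 37 degree celsius, with NPC and MIPE libraries tested in 8- and 11-point concentration series.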
For orientation: qHTS replaces the single test concentration by a dilution series.

In test [2] the test system is MCC-26. The test is described as above. The note with it: MCC and control cell lines, CellTiter-Glo viability, 72 h; series mostly up to 46 µM. The essentials: as §1
(In general: ATP-based viability assays read luminescence as a measure of living cells.)

Test [3] concerns MKL-1. Described as above. The following applies: MCC and control cell lines, CellTiter-Glo viability, 72 h; series mostly up to 46 µM. Summed up:
as §1

Test [4] relates to MKL-2. The test is described as above. The following applies: MCC and control cell lines, CellTiter-Glo viability, 72 h; series mostly up to 46 µM. Summed up: as §1
In test [5] the test system is UISO. Described as above. The note with it: MCC and control cell lines, CellTiter-Glo viability, 72 h; series mostly up to 46 µM. The essentials:
as §1

The subject of test [6] is WaGa. The test is described as above. The following applies: MCC and control cell lines, CellTiter-Glo viability, 72 h; series mostly up to 46 µM. The essentials:
as §1

The subject of test [7] is C33A. In words: Primary qHTS to identify gynecologic anti-cancer compounds using libraries of approved drugs and bioactive compounds (AID 1345084). Also: nearly all actives have a fitted effect of over 55% in size. Also: potency is read from the fitted curve at half-maximal effect. The note with it: Gynecologic cancer cell panel viability, ATPlite luminescence, 48 h; series mostly up to 57.5 µM. Summed up: (§2)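 Five-point cytotoxicity, 48 h drug exposure at 37 C, 5% CO2, on cells seeded 16 h beforehand. ATP content read by ATPlite luminescence.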

In test [8] the test system is CAOV3. The description is as above. The note with it: Gynecologic cancer cell panel viability, ATPlite luminescence, 48 h; series mostly up to 57.5 µM. Summed up:
as §2

Test [9] relates to CASKI. The test is described as above. The following applies: Gynecologic cancer cell panel viability, ATPlite luminescence, 48 h; series mostly up to 57.5 µM. Summed up: as §2
Test [10] concerns Es-2. Described as above. The following applies: Gynecologic cancer cell panel viability, ATPlite luminescence, 48 h; series mostly up to 57.5 µM. The essentials:
as §2

Test [11] has as its system HeLa. Described as above. The following applies: Gynecologic cancer cell panel viability, ATPlite luminescence, 48 h; series mostly up to 57.5 µM. The essentials:
as §2

Test [12] deals with Hek293T. The description is as above. The note with it: Gynecologic cancer cell panel viability, ATPlite luminescence, 48 h, control line for the selectivity index; series mostly up to 57.5 µM. The essentials:
as §2

Test [13] deals with JEG-3. The test is described as above. The following applies: Gynecologic cancer cell panel viability, ATPlite luminescence, 48 h; series mostly up to 57.5 µM. Summed up: as §2
The test system of test [14] is OV90. The description is as above. The following applies: Gynecologic cancer cell panel viability, ATPlite luminescence, 48 h; series mostly up to 57.5 µM. The essentials:
as §2

Test [15] has as its system PA-1. Described as above. The note with it: Gynecologic cancer cell panel viability, ATPlite luminescence, 48 h; series mostly up to 57.5 µM. The essentials:
as §2

Test [16] concerns Tov-21-G. Described as above. The note with it: Gynecologic cancer cell panel viability, ATPlite luminescence, 48 h; series mostly up to 57.5 µM. The essentials: as §2
For test [17], the system named is Tov112D. The description is as above. The note with it: Gynecologic cancer cell panel viability, ATPlite luminescence, 48 h; series mostly up to 57.5 µM. The essentials: as §2
For test [18], the system named is SKOV3. Described as above. The note with it: Gynecologic cancer cell panel viability, ATPlite luminescence, 48 h; series mostly up to 57.5 µM. The essentials:
as §2

With `Cc1ccccc1C(=O)N1CC/C(=N\OS(=O)(=O)O)c2ccc(Cl)cc21`, the Potency entry in test [1], in test [2], in [3], in test [4], in [5] and in test [6] was “inactive” each time. Also, the Potency result in [7], in test [8], in test [9], in [10], in [11] and in test [12] was “inactive” throughout. The Potency result in test [13], in [14], in [15], in [16] and in test [17] was “inactive” in each case.
With `CC(C)=CCC/C(C)=C/CC/C(C)=C/C(=O)OCC(=O)[C@@]1(O)CC[C@H]2[C@@H]3CCC4=CC(=O)C=C[C@]4(C)[C@H]3[C@@H](O)C[C@@]21C`, the Potency entry in test [1], in test [2], in [3], in test [4], in test [5] and in [6] was “inactive” throughout. Also, the Potency result in test [7], in [8], in [9], in [11], in test [13] and in [14] was “inactive” in each case. For the same compound, the Potency result in test [16] was “inactive”. The Potency in test [12] is 35.5 µM (active).
For `NC(=O)NS(=O)(=O)c1ccc(Cl)cc1`, the Potency entry in [1], in [2], in [3], in test [4], in test [5] and in test [6] was “inactive” each time. The Potency result in test [7], in [8], in [9], in test [10], in [11] and in test [12] was “inactive” in each case. The Potency entry in [13], in test [14], in test [15], in test [16] and in test [17] was “inactive” in each case.
Consider `CCN(CC)CCN`, for which the Potency result in test [1], in test [2], in test [3], in test [4], in [5] and in [6] was “inactive” in each case. The Potency entry in test [7], in test [8], in test [9], in [10], in test [11] and in test [12] was “inactive” throughout. The Potency result in test [13], in test [15], in test [18], in test [16] and in test [17] was “inactive” in each case.
In the case of `OC(CCCN1CCCCC1)(c1ccccc1)c1ccccc1`, the Potency result in [1], in test [2], in [3], in test [4], in test [5] and in [6] was “inactive” in each case. For the same compound, the Potency result in test [7], in test [8], in [9], in test [10], in [11] and in test [12] was “inactive” each time. Besides, the Potency result in test [13], in test [15], in test [18], in [16] and in [17] was “inactive” each time.
On to `CCCC(=O)OCOC(=O)C1=C(C)NC(C)=C(C(=O)OC)C1c1cccc(Cl)c1Cl` (stereo unspecified), for which the Potency result in [1], in test [2], in test [3], in [4], in test [5] and in test [6] was “inactive” each time. Moreover, the Potency entry in test [7], in test [8], in test [9], in test [10], in [11] and in test [12] was “inactive” in each case. In addition, the Potency entry in test [13], in test [14], in [15], in test [16] and in test [17] was “inactive” throughout.
Turning to `Fc1ccc(C(c2ccc(F)cc2)N2CCNCC2)cc1`, the Potency entry in [1], in [2], in test [3], in test [4], in test [5] and in [6] was “inactive” each time. Also, the Potency result in test [7], in [8], in test [9], in test [10], in test [11] and in [12] was “inactive” in each case. Moreover, the Potency result in test [13], in test [14], in test [15], in test [18], in test [16] and in [17] was “inactive” throughout.
On to `COC(=O)c1c(Cl)c(Cl)c(C(=O)OC)c(Cl)c1Cl`, for which the Potency result in test [1], in test [2], in test [3], in [4], in test [5] and in test [6] was “inactive” in each case. In addition, the Potency result in test [7], in [8], in test [9], in [10], in [11] and in test [12] was “inactive” in each case. Moreover, the Potency entry in test [13], in [14], in [15], in test [16] and in [17] was “inactive” throughout.
Consider `Nc1ccc([N+](=O)[O-])c(C(F)(F)F)c1`, for which the Potency result in [1], in test [2], in test [3], in test [4], in [5] and in [6] was “inactive” in each case. Besides, the Potency entry in [7], in [8], in test [9], in [10], in test [11] and in [12] was “inactive” throughout. For the same compound, the Potency result in [13], in test [14], in test [15], in [16] and in [17] was “inactive” in each case.
For the compound `NCC(=O)O`, the Potency entry in [1], in test [2], in [3], in test [4], in test [5] and in [6] was “inactive” throughout. For the same compound, the Potency result in [7], in test [9], in [10], in [11], in test [12] and in test [13] was “inactive” each time. Moreover, the Potency entry in test [14], in test [15] and in test [18] was “inactive” in each case.
Consider `CN1[C@@H]2CC[C@H]1CC(NC(=O)n1c(=O)[nH]c3ccccc31)C2` (stereo partly specified), for which the Potency result in test [1], in [2], in test [3], in [4], in test [5] and in test [6] was “inactive” each time. The Potency entry in test [7], in test [8], in test [9], in test [10], in test [11] and in test [12] was “inactive” in each case. The Potency result in test [13], in [15], in test [18], in test [16] and in test [17] was “inactive” in each case.
For `COCCOCC(OC)OC`, the Potency result in [1], in test [2], in test [3], in test [4], in test [5] and in test [6] was “inactive” throughout. Besides, the Potency entry in [7], in test [9], in test [10], in [11], in [12] and in [13] was “inactive” each time. Besides, the Potency result in test [14], in test [15], in test [18], in test [16] and in [17] was “inactive” each time.
As to `CCN1C(=O)c2ccccc2C1Nc1ccc(OCCN2CCCCC2)cc1` (stereo unspecified), the Potency entry in [1], in test [2], in test [3], in [4], in test [5] and in test [6] was “inactive” in each case. The Potency result in test [7], in [8], in test [9], in [10], in test [11] and in test [12] was “inactive” in each case. Further, the Potency entry in [13], in test [15], in test [18], in test [16] and in test [17] was “inactive” throughout.
For `C/C(=N\O)[C@@H](C)NCC(C)(C)CN[C@H](C)/C(C)=N/O`, the Potency result in test [1], in test [2], in test [3], in test [4], in test [5] and in test [6] was “inactive” in each case. The Potency result in [7], in test [8], in [9], in test [10], in test [11] and in [12] was “inactive” in each case. Besides, the Potency result in test [13], in test [15], in [18], in test [16] and in test [17] was “inactive” throughout.
As to `CCOCCn1c(C2CCN(CCc3ccc(C(C)(C)C(=O)O)cc3)CC2)nc2ccccc21`, the Potency result in test [1], in [2], in test [3], in test [4], in [5] and in [6] was “inactive” throughout. Also, the Potency result in test [7], in [9], in test [10], in [11], in test [12] and in [13] was “inactive” in each case. The Potency result in test [14], in test [15], in test [18], in test [16] and in [17] was “inactive” throughout.
